# From PubChem BioAssay (Tox21)
# Values joined by “and” are separate entries in the source; they are usually repeats but may differ in a detail not shown here. Equal entries are not always repeated. Results filed as inconclusive are left out. A call without a number means that no potency is given here. Active and inactive are the calls of the source. Calls come from the whole dose curve; as a rule, active = well fitted cell-killing curve with a large enough effect in the repeat runs; inconclusive = weak or mixed curves, or effect the other way; inactive = no such curve, though single readings can be large or run the other way.
# Test: qHTS assay to identify small molecule agonists of the estrogen receptor alpha (ER-alpha) signaling pathway in the presence of an antagonist - cell viability counter screen (AID 1259386);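 note: cells exposed to compounds for 22 h at 37 °C before the viability read; nearly all actives have a fitted effect of over 30% in size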
# Conditions: VM7Luc4E2 viability, CellTiter-Fluor fluorescence, 22 h; series mostly up to 92.4 µM
# From the text: National Center for Advancing Translational Sciences [NCATS]
# NIH Chemical Genomics Center [NCGC]
# U.S. Environmental Protection Agency [EPA]
# National Institutes of Environmental Health Sciences [NIEHS]
# National Toxicology Program [NTP]
# U.S. Food and Drug Administration [FDA]
# Estrogen receptor (ER), a member of nuclear hormone receptor plays an important role in development, metabolic homeostasis and reproduction. Two subtypes of ER, ER-alpha and ER-beta, have similar expression patterns with some uniqueness in both types. Endocrine disrupting chemicals (EDCs) and their interactions with steroid hormone receptors like ER causes disruption of normal endocrine function. Therefore, it is important to understand the effect of environmental chemicals in ER signaling pathway. For identifying ER agonists, VM7Luc4E2 cell line has been used in the current assay.
# VM7Luc4E2 cell line (provided by Denison MS, University of California) endogenously expresses full-length ER-alpha and is stably transfected with a plasmid containing four estrogen responsive elements (ERE) upstream of a luciferase reporter gene. This current screening for measuring luciferase reporter gene activity using VM7Luc4E2 cells against Tox21 10K library collection is a confirmation study on agonist mode screening in presence of ER-antagonist (ICI-182,780) at 10.0nM final concentration. The cytotoxicity of the compounds was tested in parallel by measuring the cell viability using CellTiter-Fluor assay system (Promega, Madison, WI) in the same wells.
# Tox21 Assay Protocol Summary:
# VM7Luc4E2 cells were cultured in phenol red free assay medium containing 10% charcoal stripped FBS for 5 days prior to the assay. The cells were dispensed at 4,000 cells in 4uL of assay medium per well into white wall/solid-bottom 1536-well plates (Corning Life Sciences, Corning, NY) using a Multidrop Combi (Thermo Fisher Scientific Inc., Waltham, MA) dispenser. After the assay plates were incubated at 37C and 5% CO2 for 24hr, 1uL of 10.0nM (final concentration) ICI-182,780 or assay buffer was added using two separate tips of Flying Reagent Dispenser (FRD, Aurora Discovery, San Diego, CA). Then 23nL of compounds dissolved in DMSO at 15 concentrations and positive controls or DMSO only was transferred to the assay plates by a Pintool station (Wako, San Diego, CA). The assay plates were incubated at 37C and 5% CO2 for 22hr. After 21hr incubation at 37C, 1uL/well CellTiter-Fluor reagent (Promega Corporation, Madison, WI) was added to each well using FRD and after 1hr incubation at 37C and 5% CO2, the fluorescence signal was measured on ViewLux plate reader (PerkinElmer, Shelton, CT).
# Potency is the fitted concentration of half-maximal effect.
row,Structure (SMILES),Potency
1,CCCCNC(N)=O,inactive
2,CCOC(=O)[C@H](CCc1ccccc1)N[C@@H](C)C(=O)N1Cc2ccccc2C[C@H]1C(=O)O,inactive
3,CCCCCCOC(C)=O,inactive
4,NC(=O)/N=N/C(N)=O,inactive
5,OCCOCCOCCOCCO,inactive
6,C=C(C)C(=O)OCC(CC)(COC(=O)C(=C)C)COC(=O)C(=C)C,inactive
7,CC1COc2ccccc2N1C(=O)C(Cl)Cl (stereo not given),inactive
8,Cc1ccc(C(=O)O)o1,inactive
9,OC[C@@H](O)[C@@H](O)[C@H](O)[C@@H](O)CO,inactive
10,CC1=C(/C=C/C(C)=C/C=C/C(C)=C/CO)C(C)(C)CCC1,inactive
11,CC(C)n1c(/C=C/[C@@H](O)C[C@@H](O)CC(=O)O)c(-c2ccc(F)cc2)c2ccccc21,inactive
12,Cc1ccc(N)c(S(=O)(=O)O)c1,inactive
13,NCc1cccc(CN)c1,inactive
14,CC1Cc2ccccc2N1NC(=O)c1ccc(Cl)c(S(N)(=O)=O)c1 (stereo not given),inactive
15,CCC(C)C=O (stereo not given),inactive
16,ClC1=C(Cl)C(Cl)(Cl)C(Cl)=C1Cl,inactive
17,CCCCOCCOCCOC(=O)CCCCC(=O)OCCOCCOCCCC,inactive
18,CC[Si](OC(C)=O)(OC(C)=O)OC(C)=O,inactive
19,CC1=CC[C@H]2C[C@@H]1C2(C)C,inactive
20,Oc1ccc2ccccc2c1N=Nc1ccccc1,21.7 µM (active) and 19.3 µM (active)

row,Structure (SMILES),Potency
1,CC1CC(OC(=O)c2ccccc2O)CC(C)(C)C1 (stereo not given),inactive
2,O=C(c1ccc(O)cc1)c1ccc(O)cc1O,inactive
3,COC(=O)Nc1nc2ccc(Sc3ccccc3)cc2[nH]1,inactive
4,COCC(=O)O,inactive
5,COC(=O)c1ccc(C(=O)OC)cc1,inactive
6,COCC(C)O (stereo not given),inactive
7,CS(=O)(=O)Nc1ccc([N+](=O)[O-])cc1Oc1ccccc1,48.6 µM (active) and 26.6 µM (active)
8,S=c1nc[nH]c2nc[nH]c12,inactive
9,O=C1N=C(O)CN1/N=C/c1ccc(-c2ccc([N+](=O)[O-])cc2)o1,27.3 µM (active) and 26.6 µM (active)
10,CC(C)(CO)COC(=O)C(C)(C)CO,inactive
11,CCCCCCC(C)(C)S,inactive
12,CCCCC(CC)COC(=O)CCCCCCCC(=O)OCC(CC)CCCC (stereo not given),inactive
13,O=S(=O)(Oc1ccc(Cl)cc1Cl)c1ccccc1,inactive
14,COC(=O)c1ccccc1O,inactive
15,CCCCCC/C=C/CCCCCCCC(=O)O,inactive
16,Clc1cc(Cl)c(Cl)cc1Cl,inactive
17,O=C(O)c1cc(-c2ccccc2)nc2ccccc12,inactive
18,CCOC(=O)C1OC1c1ccccc1 (stereo not given),inactive
19,O=S(=O)(O)c1cc(S(=O)(=O)O)c2c(N=Nc3ccccc3)c(O)ccc2c1,61.4 µM (active) and 27.3 µM (active)
20,OC1CCCC1,inactive
